From PubChem
D2 antagonist: HTS Assay for Allosteric Antagonists of the Human D2 Dopamine Receptor: Primary Screen for Antagonists. AID 485344, 2010. actives 2% (n = 340,000). inhibition, % at 10 µM. HEK293 TREx D2 cells, calcium flux, dopamine EC80; in the data active = inhibition above about 30%; inactive = below that, where a call was filed; note: 0% is about no effect
Target sequence (P14416 whole entry, looked up): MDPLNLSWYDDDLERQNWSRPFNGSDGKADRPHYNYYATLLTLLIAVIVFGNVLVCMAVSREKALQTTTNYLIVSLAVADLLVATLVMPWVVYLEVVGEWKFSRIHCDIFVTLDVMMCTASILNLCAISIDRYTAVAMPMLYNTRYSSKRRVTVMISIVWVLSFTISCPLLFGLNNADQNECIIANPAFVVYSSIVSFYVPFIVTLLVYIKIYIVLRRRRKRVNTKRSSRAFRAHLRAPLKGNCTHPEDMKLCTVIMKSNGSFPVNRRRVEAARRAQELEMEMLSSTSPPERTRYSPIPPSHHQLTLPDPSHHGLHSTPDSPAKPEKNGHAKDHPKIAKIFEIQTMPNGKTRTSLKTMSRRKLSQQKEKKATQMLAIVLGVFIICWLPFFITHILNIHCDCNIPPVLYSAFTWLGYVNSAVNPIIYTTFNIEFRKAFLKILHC
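Compounds are added to dye-loaded, induced HEK293 T-REx cells coupled to calcium release via D2; after a 3 min kinetic read an EC80 dopamine stimulus is given and fluorescence is recorded for 3 more min.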
D2 ag-1: Beta-Arrestin HTS for Positive Allosteric Modulators of the Human D2 Dopamine Receptor: Agonists. DiscoveRx PathHunter D2 beta-arrestin, luminescence, 90 min; 100% = 57 uM dopamine signal. activation, % (no concentration beside the values). actives 0.084% (n = 360,000). AID 624465, 2012; in the data active = activation above about 40%; inconclusive = between about 15% and that limit
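DiscoveRx PathHunter D2 beta-arrestin cells (2,100/well) attached overnight, then compound-stimulated 90 min at 37 C in HBSS/10 mM HEPES/0.1% Tween-20 buffer; beta-galactosidase complementation read by luminescence after 1 h at ambient temperature. Dopamine 57 uM final (EC100) as control.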
D2 PAM-1: HTS Assay for Positive Allosteric Modulators of the Human D2 Dopamine Receptor: Primary Screen for Potentiators | potentiation, % at 10 µM | HEK293 T-REx D2, calcium flux, EC20 dopamine potentiation | actives 0.34% (n = 340,000) | D(2) dopamine receptor (Homo sapiens), P14416;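 active = potentiation over 3 SD above the plate norm, cut at about 30% in these data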; note: 0% is about no effect
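Primary screen. Calcium kinetics in induced HEK293 T-REx D2 cells: compound pre-addition 180 s, EC20 dopamine, 180 s more.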
D2 ag-2: HTS Assay for Allosteric Agonists of the Human D2 Dopamine Receptor: Primary Screen for Agonists | actives 0.53% (n = 340,000) | HEK293 T-REx D2 cells, calcium flux agonist mode | activation, % at 2 µM;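 active = activation over 3 SD above normal in the single-dose calcium agonist read, cut at about 30% in these data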; note: 0% is about no effect
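In this primary screen, compounds producing a positive calcium signal within 180 s of addition to tetracycline-induced, force-coupled HEK293 Trex D2 cells are flagged; cells are dye-loaded with a no-wash calcium kit beforehand.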
D2 PAM-2: Beta-Arrestin HTS for Positive Allosteric Modulators of the Human D2 Dopamine Receptor: Potentiators | DiscoveRx D2 beta-arrestin cells, luminescence, 90 min; 100% = 57 uM dopamine signal | D(2) dopamine receptor (Homo sapiens), P14416 | actives 0.23% (n = 360,000) | potentiation, % (concentration not given with the values); in the data active = potentiation above about 50%; inconclusive = mostly about 30% to 49%
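PathHunter D2 cells, attached overnight at 37 deg C, received compound in DMSO plus dopamine at EC20 (50 nM final) for 90 min at 37 deg C. Beta-arrestin recruitment was read as luminescence after 1 h with detection reagent at ambient temperature.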
Starred values were filed as active, the others as inactive; u = inconclusive; x = no result given. Sampled rows, rich in hits. Any-hit rate of the full collection: about 2.4%.

SMILES	D2 antagonist	D2 ag-1	D2 PAM-1	D2 ag-2	D2 PAM-2
CN1CCC(N(C)C(=O)COc2ccccc2Cl)CC1	31*	-2	-15	2	-3
CCc1cccc(NC(=O)C2CCN(S(=O)(=O)c3ccc4c(c3)NC(=O)CO4)CC2)c1	30*	5	-25	0	-10
Cc1[nH]c2ccccc2c1C(c1ccncc1)N1CCN(c2ccccn2)CC1 (configuration not stated)	15	0	-21	35*	3
O=c1c2cc(NC(=S)NCCCN3CCC(Cc4ccccc4)CC3)ccc2nc2n1CCCCC2	52*	-3	-33	4	-31
Cc1c(Cl)cccc1NS(=O)(=O)c1ccc2[nH]cc(C(=O)NC3CCCC3)c(=O)c2c1	x	x	-4	-1	x
Cc1ccc(S(=O)(=O)C2(C(=O)NC3CCCCC3C)CC2)cc1 (configuration not stated)	5	-1	0	0	-6
Cc1cccc(C(=O)O/N=C(\N)c2ccc(Br)cc2)c1	-19	u	-7	-2	138*
CC1CCCC(NC(=O)CC2Nc3ccccc3NC2=O)C1C (configuration not stated)	30*	-2	0	0	-5
CCCNC(=O)Nc1ccc2c(c1)N(C)C(=O)c1ccccc1S2	-5	1	0	1	3
O=C(NCc1ccccc1Cl)NC(=O)c1ccccc1	33*	1	-13	0	-3
CC1CCC(NC(=O)c2ccc(-n3cncn3)c([N+](=O)[O-])c2)CC1 (configuration not stated)	36*	-4	-7	1	27
COc1ccc(-n2c(Cc3cccn3C)nnc2SCC(=O)N2CCC(C)CC2)cc1	-13	-3	-6	-1	-1
CCCCOc1ccc(C(=O)Oc2cc(C)[nH]c(=O)c2[N+](=O)[O-])cc1	77*	-6	-2	0	-1
O=C(CSc1ccccc1)NNC(=O)c1ccncc1	57*	0	5	1	1
Cc1c(NC(=O)COc2cccc(F)c2)c(=O)n(-c2ccccc2)n1C	10	1	-4	1	16
CC(NC(=O)COC(=O)CSCc1ccccc1)c1ccccc1 (configuration not stated)	2	0	3	-1	-35
N/C(=N\OC(=O)c1cccs1)c1cccc([N+](=O)[O-])c1	-7	42*	4	1	69*
Cc1ccc(S(=O)(=O)/N=C2\C=C(NS(=O)(=O)c3ccccc3)C(=O)c3ccccc32)cc1	x	-3	x	x	1
O=C(Nc1nc(-c2ccccc2)cs1)c1ccco1	28	1	-8	-1	-7
Cc1cccn2c(=O)cc(COc3cccc(NC(=O)COc4ccccc4)c3)nc12	x	x	-6	-2	x
CCc1cc(C(=O)NCC(c2cccs2)N2CCOCC2)sc1C (configuration not stated)	31*	-2	-5	0	-38
COc1ccc(-c2oc3ncnc(NCCCN(C)C)c3c2-c2ccc(OC)cc2)cc1	54*	-3	-22	-2	-15
CC(C)Oc1ccc(CNC(=O)c2ccc3nc(Cc4ccccc4)oc3c2)cc1	x	x	x	1	x
NC(N)=NCCCC(NC(=O)c1ccccc1)C(=O)Nc1ccc2ccccc2c1 (configuration not stated)	54*	-3	-16	1	-32
COc1ccc(CCNC2CCc3ccccc3C2)cc1 (configuration not stated)	81*	-5	-12	-1	-69
SMILES	D2 antagonist	D2 ag-1	D2 PAM-1	D2 ag-2	D2 PAM-2
NC(=O)C1=C[C@H](c2ccc3c(c2)OCO3)C[C@H](OCc2ccc(CO)cc2)O1	33*	1	-7	0	-8
COc1ccccc1C(=O)NC1CC2CCCC(C1)N2Cc1ccccc1 (configuration not stated)	x	3	x	x	-39
Cc1ccc(CNc2nc3cc(-c4ccccc4)sc3c(=O)n2C)c(C)c1	x	53*	x	x	-4
COc1ccc(-c2nc(CN3CCC(c4ccccc4)CC3)c(C)o2)cc1OC	44*	3	-23	-1	-15
CCc1ccc(-n2c(=O)c3c(C)c(C(=O)N(C)C)sc3n(CC(=O)NCC3CCCO3)c2=O)cc1 (configuration not stated)	-8	2	-2	-1	-5
O=C(NCc1ccccn1)c1cccc(S(=O)(=O)Nc2ccc(F)cc2)c1	-5	-1	10	0	-13
CCC(=O)N1CCc2cc(S(=O)(=O)CCC(=O)Nc3ccc(C(C)=O)cc3)ccc21	2	2	7	-1	1
Cc1cccc(N2CCN(C(=O)c3cnn(-c4ccccc4Cl)c3C3CCN(C(=O)OC(C)(C)C)CC3)CC2C)c1 (configuration not stated)	x	x	5	-1	x
COc1cccc(-n2c(=O)c3c(C)c(C(=O)N(C)C)sc3n(CC(=O)NCC3CCCO3)c2=O)c1 (configuration not stated)	41*	-3	1	0	1
CCn1nc(-c2ccccc2)c(-c2ccccc2)c(C(=O)Nc2nc(C)c(C(C)=O)s2)c1=O	x	x	-9	0	x
COc1ccc(C(CNC(=O)c2oc3cc(Br)ccc3c2C)N2CCCCC2)cc1 (configuration not stated)	61*	-1	-22	0	-17
COc1cccc2sc(N(Cc3cccnc3)C(=O)c3ccc4c(c3)OCCO4)nc12	x	x	-4	0	x
O=C(Nc1nnc2n1CCS2)c1cc(C(F)(F)F)cc(C(F)(F)F)c1	x	x	-5	x	x
O=C(Nc1cccc(Cl)c1)NC1CCN(C2CCCCC2)C1 (configuration not stated)	85*	5	-22	-1	-26
CCOc1ccccc1NC(=O)NCc1ccc2c(c1)OCO2	9	-9	-12	-2	-34
Cc1ccc(NS(=O)(=O)c2ccc3c(c2)C(=O)c2ccccc2C3=O)c(C)c1	0	5	3	0	81*
Cc1ccc(N2CC(C(=O)Nc3cccnc3)CC2=O)cc1C (configuration not stated)	31*	-3	-5	0	-3
COc1cc(S(=O)(=O)N2CCCCC2)ccc1NC(=O)c1ccccc1Cl	1	1	48*	0	-3
Clc1ccc(CN2C3=NCCCN3c3ccccc32)cc1Cl	76*	1	3	1	-10
CCC(=O)N1CCc2cc(S(=O)(=O)CCC(=O)Nc3ccc(CC)cc3)ccc21	2	0	0	1	-1
CCOC(=O)c1c(C)sc(-c2c(-c3ccc4c(c3)OCCO4)[nH]c3c2c(=O)[nH]c(=O)n3C)c1O	x	x	-4	18	x
CCCNC(=O)CSC1=N/C(=C/c2ccc(F)cc2)C(=O)N1CC	35*	-2	9	0	-13
COc1ccccc1NC(=O)Nc1nc(C(C)(C)C)cs1	35*	-3	-18	0	-26
CN1CCN(c2oc(-c3cccs3)nc2S(=O)(=O)c2ccccc2)CC1	-35	-6	-25	0	-38
